# In the library only some 4.8% were active in any assay of this set; here they are far more common.
# IL1B secr inh: inflammasome signaling inhibition, IL-1 beta readout; THP-1 LPS/ATP IL-1B secretion, AlphaLISA, 16 h; stronger effect = lower value; activity change, % at 57.5 µM; 360,000 tested, 4.7% active; AID 743279; in the data active means activity change below about -50%; inconclusive means mostly about -30% to -49%; further: on the % scale 0 is the no-effect control and ±100 the full control effect
#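 THP-1 cells pretreated 1 hr with compounds (up to 57.5 uM final), then stimulated with LPS (250 ng/mL final) plus ATP (1.25 mM final); secreted IL-1B measured by AlphaLISA after 16 hr, decreased signal indicating inhibition.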
# USP2a inh: inhibitors of human ubiquitin-specific protease USP2a | AID 463254 | USP2 core, Ub-CHOP2 coupled fluorogenic reporter, 485/531 | Potency, µM (series often up to 38.3 µM), inactives show top-dose activity change, negative = inhibition, hits mostly inhibitors | O75604 | 330,000 tested, 0.01% active;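 further: potency means the concentration at half of the fitted maximal effect; plate controls were DMSO wells for no effect and full inhibition by NEM control for full effect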
#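 Deubiquitinase activity read as fluorescence (485/531 nm) after Ub-CHOP2 cleavage activates the enterokinase reporter on its substrate; USP2 core 10nM, Ub-CHOP2 and substrate 25nM each, 30min compound preincubation then 60min RT; data normalized to NEM, curves fitted.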
# S2 tox: cell viability loss in ATXN counter-screen; S2 cells (HEK-293 line with an ATXN2-luciferase reporter) viability, CellTiter-Fluor protease fluorescence, 24 h; Potency, µM (doses to about 56.7 µM), hits mostly cytotoxic; 400,000 tested, 0.49% active; AID 651635; further: potency means the concentration at half of the fitted maximal effect; nearly all actives have a fitted effect of over 40% in size
# ATXN2 expr inh: reduces ATXN2 reporter expression in HEK-293 cells; 360,000 tested, 0.72% active; Potency, µM (doses to about 57 µM), without a hit: at the top dose activity change, negative = inhibition, usual class: inhibitors; HEK-293 ATXN2-luciferase reporter, luminescence, 24 h; further: potency means the concentration at half of the fitted maximal effect; on the % scale 0 is the no-effect control and ±100 the full control effect; nearly all actives have a fitted effect of over 55% in size
#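 qHTS (up to 57 uM final) was run with 24 h compound exposure of reporter cells at 37 °C. Each well was multiplexed: SteadyGlo luminescence measured ATXN2-luciferase expression after a fluorogenic Gly-Phe-AFC viability readout (25 uM final).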
# USP1 inh: USP1/UAF1 (human) deubiquitinase inhibition; O94782; recombinant USP1/UAF1, Ub-Rhodamine cleavage fluorescence; Potency, µM (top dose mostly 57.1 µM), without a hit: top-dose activity change, negative = inhibition, hits mostly inhibitors; 390,000 tested, 0.23% active; AID 743255; further: potency means the concentration at half of the fitted maximal effect; on the % scale 0 is the no-effect control and ±100 the full control effect; nearly all actives have a fitted effect of over 60% in size
# Target sequence (O94782 whole entry, looked up): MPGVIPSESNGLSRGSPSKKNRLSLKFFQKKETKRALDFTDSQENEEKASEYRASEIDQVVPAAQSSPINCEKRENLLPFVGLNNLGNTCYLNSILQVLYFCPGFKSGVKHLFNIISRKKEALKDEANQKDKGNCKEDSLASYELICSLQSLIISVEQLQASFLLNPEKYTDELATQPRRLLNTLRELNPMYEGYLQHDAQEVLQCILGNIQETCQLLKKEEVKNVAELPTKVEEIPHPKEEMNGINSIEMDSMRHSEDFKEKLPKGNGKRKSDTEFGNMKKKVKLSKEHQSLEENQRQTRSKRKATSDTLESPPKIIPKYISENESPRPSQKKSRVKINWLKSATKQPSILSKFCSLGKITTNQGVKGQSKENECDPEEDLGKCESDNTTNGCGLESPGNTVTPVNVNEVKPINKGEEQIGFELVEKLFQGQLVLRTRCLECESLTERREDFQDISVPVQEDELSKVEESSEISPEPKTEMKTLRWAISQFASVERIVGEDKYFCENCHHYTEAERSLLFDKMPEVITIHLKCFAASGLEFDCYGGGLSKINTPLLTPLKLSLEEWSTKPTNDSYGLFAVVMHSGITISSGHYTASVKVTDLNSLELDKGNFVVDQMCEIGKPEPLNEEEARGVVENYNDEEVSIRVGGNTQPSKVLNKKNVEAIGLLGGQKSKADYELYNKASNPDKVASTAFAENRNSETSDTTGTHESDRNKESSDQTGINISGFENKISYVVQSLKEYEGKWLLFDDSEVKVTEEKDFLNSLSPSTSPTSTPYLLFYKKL
#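 In this screen, compounds sit with the deubiquitinase complex (1nM) for 15 min at room temperature before Ub-Rho is added at 150nM final. Fluorescence rise is then followed for 6 reads every 60 seconds.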
# * marks the source's active call; other numbers are inactive results; i = inactive; ? = inconclusive; nt = no result shown; [ ] = another dose, or the depositor's remark. Unless noted, the call rests on the fitted dose curve; in most records, active means well fitted curve in the direction sought with a large enough effect; inconclusive means small, poorly fitted or top-dose-only effect, or another doubt; inactive means no such curve, though single readings can be large; an effect the other way counts as inactive or inconclusive.
SMILES,IL1B secr inh,USP2a inh,S2 tox,ATXN2 expr inh,USP1 inh
OC1(c2ccc(Cl)cc2)CCN(Cc2cn[nH]c2-c2ccccc2)CC1,-53*,2%,i,-36%,-12%
COc1ccc(C(=O)/C=C/Sc2nc3ccccc3o2)cc1,-95*,9%,nt,?,?
CCOC(=O)c1cc2c(C)n(-c3ccc(C)cc3)c(C)c2ccc1=O,-66*,2%,i,0%,-17%
CC1OC(OC2C(OC3C(O[C@H]4CC[C@]5(C)C6C=C[C@]78OC[C@@]9(CC[C@@H](C)[C@H](C)C97)[C@H](O)C[C@@]8(C)[C@]6(C)CC[C@H]5C4(C)C)OC(C)C(O)C3O)OC(CO)C(O)C2O)C(O)C(O)C1O (stereo partly drawn),nt,-1%,nt,nt,nt
CCCn1c(C2CCCN2c2nc(-c3cccc(Br)c3)cs2)nc2ccccc21 (stereo not drawn),-17,-1%,22µM*,0%,-36%
c1ccc(-c2cc3c(N4CCOCC4)ncnc3s2)cc1,-62*,-5%,i,-13%,-8%
CC(=O)n1cc(N(C(=O)CCl)c2ccc([N+](=O)[O-])cc2)c2ccccc21,-101*,-1%,28µM*,?,-16%
C/C(CC(=O)Nc1cccc(Cl)c1Cl)=N\NC(=O)c1ccccc1N,-56*,-1%,i,1%,-4%
CC1(C)CC(=O)C=C(c2ccc(-c3ccccc3)cc2)C1,0,1%,i,54%,-24%
Cc1cccc2cc(CN(Cc3cccnc3)C(=O)c3cccs3)c3nnnn3c12,nt,1%,nt,nt,nt
Cc1cc2ccccn2c1C(=O)c1ccc(Cl)c([N+](=O)[O-])c1,-75*,3%,i,4%[11.3 µM],-2%
Cn1c(/C=C/c2ccc([N+](=O)[O-])o2)nc2ccccc2c1=O,-98*,1%,6.3µM*,7.9µM*,-15%
CC1(C2CC2)NC(=O)N(CC(=O)NCc2ccc(Cl)cc2Cl)C1=O (stereo not drawn),7,0%,i,5%,-5%
Cc1cc(C)c(S(=O)(=O)N2CCN(CCN3C(=O)c4cccc5cccc(c45)C3=O)CC2)cc1[N+](=O)[O-],nt,3%,nt,nt,nt
O=c1[nH]c2ccccc2c(O)c1O,-92*,2%,i,-16%,-7%
COCc1c(C(=O)N2CC3CCC2C3)cnn1-c1nccc(-c2ccccc2OC)n1 (stereo not drawn),nt,nt,i,nt,nt
C=CCNc1nc(NCCOc2ccccc2Cl)c2sc(-c3ccccc3)cc2n1,-111*,nt,?,?,nt
S=C(NCCc1ccccc1)Nc1ccc(Br)cc1,-70*,-1%,i,70%,-13%
CC(=O)Oc1cccc(N2C(=O)C3C4C=CC(C4)C3C2=O)c1 (stereo not drawn),2,-3%,i,2%,-8%
COc1cc(NS(=O)(=O)c2ccc(NC(=O)c3ccc(C(C)=O)cc3)cc2)nc(OC)n1,nt,nt,i,-14%,?
CCCCCCN1CC(O)=C(c2nc3ccccc3[nH]2)C1=N,14,-1%,i,0%,-1%
CN(C)CC1CCC/C(=C\c2ccc(OC(=O)c3ccc(Cl)cc3)cc2)C1=O (stereo not drawn),-100*,nt,24µM*,-26%,-14%
Nc1c2c(nc3ccccc13)CCCC2,-18,0%,?,?,-11%
COc1cc(OC)c(OC)cc1/C=C1\CCC/C(=C\c2cc(OC)c(OC)cc2OC)C1=O,-56*,0%,?,?,-8%
Nc1ncc(-c2ccccc2)c(-c2ccc(OCc3ccccc3)cc2O)n1,-103*,3%,i,-7%,-15%
SMILES,IL1B secr inh,USP2a inh,S2 tox,ATXN2 expr inh,USP1 inh
CC(C)CCN(C(=O)c1csnn1)C(C(=O)NC1CCCCC1)c1ccc(F)cc1 (stereo not drawn),-57*,-4%,i,-20%,0%
Cc1ccc(/C=C/C(=O)NC2CCCCCCC2)o1,-104*,0%,i,32%,5%
CC(C)NC(=O)C1CCN(C(=O)c2cc3sccc3n2Cc2ccc(F)cc2)CC1,-81*,5%,i,?,-24%
O=C(Nc1ccc(F)c(Cl)c1)Nc1nnc([C@H]2C[C@H](O)[C@@H](CO)O2)s1,0,nt,i,41%,nt
O=C(/C=C/c1ccc(Cl)cc1)c1ccc([N+](=O)[O-])o1,?,1%,11µM*,?,?
CCOC(=O)/C(C#N)=N/Nc1c(C)n(C)n(-c2ccccc2)c1=O,0,0%,i,9%,-14%
COc1ccc([N+](=O)[O-])cc1NC(=O)Nc1ccc(OC)c(OC)c1,-85*,1%,i,?,-7%
Cc1ccccc1C(=O)/C(C#N)=N/Nc1c(C)n(C)n(-c2ccccc2)c1=O,0,3%,?,7.1µM*,-4%
CCCC(C)Sc1nc2c([nH]1)c(=S)n(C)c(=O)n2C (stereo not drawn),-102*,nt,i,-30%,-10%
CCOc1ccc(C(=O)N2CC(=O)Nc3ccc(C)cc3C2c2ccc(F)cc2)cc1OCC (stereo not drawn),nt,nt,?,0%,0%
CCCC(=O)c1cc2ccccc2oc1=O,1,-1%,i,-7%,-5%
Cc1ccccc1NC(=O)c1sc2nc(-c3ccncc3)ccc2c1N,nt,nt,i,20µM*,-33%
O=[N+]([O-])CC(c1ccccc1)c1c[nH]c2ccccc12 (stereo not drawn),5,nt,?,nt,-15%
CC(C)=CCC/C(C)=C/CC/C(C)=C/C(=O)OCC(=O)[C@@]1(O)CC[C@H]2[C@@H]3CCC4=CC(=O)C=C[C@]4(C)[C@H]3[C@@H](O)C[C@@]21C,nt,nt,i,-10%,nt
CC(/C=C1\SC(=S)N(NC(=O)c2ccc(C)cc2)C1=O)=C\c1ccccc1,-13,0%,i,0%,-8%
Cc1ccccc1N/C(=N/S(=O)(=O)c1ccccc1)c1ccc(F)cc1,-21,1%,i,7%,-4%
NCc1c[nH]c(=S)n1[C@H]1CCc2c(F)cc(F)cc2C1,nt,nt,nt,49%,nt
Cc1ccc(-n2cc(CN(C)Cc3ncc[nH]3)c(-c3cccc(C)c3)n2)cc1,-81*,0%,?,?,?
COc1ccc(C2=CC3=C(Br)C(=O)C(C)(OC(=O)c4cccs4)C(=O)C3=CO2)cc1 (stereo not drawn),27,nt,i,1%,35µM*
O=C(CC1SC(=Nc2ccccc2)N(CCO)C1=O)Nc1ccccc1 (stereo not drawn),5,0%,i,3%,-12%
CCOc1ccc(CN2CCC(C(=O)Nc3cccc(-c4ccn[nH]4)c3)CC2)cc1Cl,-76*,2%,?,?,-5%
CCOC(=O)Cc1csc(NC(=O)/C=C/c2ccc(Cl)cc2)n1,0,8%,i,-29%,-4%
C#CCN[C@@H]1CCc2ccccc21,nt,nt,i,-15%,nt
CC(C)c1nc2cc3ccccc3cc2[nH]1,-53*,2%,i,17%,-10%
CCCCOC(=O)c1ccc(N/C(=N\S(=O)(=O)c2ccccc2)c2ccccc2)cc1,-54*,0%,?,-10%,-27%
CC(=O)Oc1ccc(C(=O)Nc2cc(NC(=O)c3ccc(OC(C)=O)cc3)cc(C(=O)NC(C)(C)C)c2)cc1,-64*,-1%,i,1%,-13%
FC(F)(F)c1cccc(NC(=S)NNC(=S)Nc2ccc(Cl)cc2)c1,nt,-7%,nt,nt,nt
